For 30 compounds, INHIBITION results are on record in ChEMBL document CHEMBL4513216, “Probing the Open Global Health Chemical Diversity Library for Multistage-Active Starting Points for Next-Generation Antimalarials” (ACS Infect Dis, 2020).

In all, about 69,000 compounds went through this assay and about 8,600 (12%) showed an effect of 50% or more. Many of the other results were omitted from the sample, so strong results are more common in it than they were.

This test deals with Plasmodium berghei. Nature of the test: Screen against P. berghei liver stage (PbLuc), transformed with Luciferase, at 10uM. It is filed as functional, HepG2. The note with it: tested at 10 uM.
Turning to `CN1CCN(S(=O)(=O)c2ccc(Sc3nccn3C)nc2)CC1`, the INHIBITION stood at 46.1%. As for `Cc1ccc(=O)n(CC2(O)CCN(Cc3cnn(C)c3)CC2)n1`, the figure is -3.31%; as for `CN1CC(=O)N(c2cccc(F)c2)CC12CCN(CCO)C2` (stereo not given), 21.8%. The result for `CCC(C)N(C)CCNC(=O)c1ccccc1OCCOC` (stereo not given) reads 8.64%; that for `Cc1cc(N2CCC(O)(CN(C)C)C2)c2cc3c(cc2n1)OCO3` (stereo not given), -7.02%; that for `N[C@@H]1CCN(Cc2cccc(N3CCOCC3)c2)C[C@H]1O`, 58.6%. Take `COc1ncccc1CN1C[C@H]2C[C@@H](C(=O)NCC3CC3)N(C)[C@H]2C1`: the INHIBITION is 29.7%. As for `COCCNC(=O)c1nnc2ccc(N3CCOCC3)cc2n1`, the figure is 54%; as for `CCn1cnnc1CNC(=O)c1cc(Cl)ccc1F`, 56.4%. The result for `CN(C)CC1CN(C(=O)CCc2ccccc2)Cc2nccn2C1` (stereo not given) reads -41.8%; that for `COc1ccc(OC2CCN(C(=O)CCc3nc(Cl)n[nH]3)CC2)cc1`, 28.4%; that for `COc1cc(Br)cc(CNC2CCCNC2=O)c1O` (stereo not given), 60%. The result for `CCN(CC)CCn1ccnc1-c1cccc(O)c1` reads -18.8%. As for `O=C(c1cscn1)N1CCCC2(CCN2Cc2cccc(F)c2)C1` (stereo not given), the INHIBITION came to 64.7%.

As for `CCCNC(=O)CCOc1cccc(F)c1`, the INHIBITION was 14.465%.

On to `O=C1CC(c2ccc3c(c2)OCO3)c2c(n3ccsc3nc2=O)N1` (stereo not given), for which the INHIBITION is listed as 5.85%.

`COC(=O)c1ccc(CNCc2ccn(C)n2)cc1`: the INHIBITION is on record as 56%. On to `COCCn1cnnc1C1CCCN(c2cnccn2)C1` (stereo not given), for which the INHIBITION is recorded as 30.4%. The result for `CCC(C)N(Cc1cccnc1)Cc1cc2c(cc1OC)OCO2` (stereo not given) reads -19.8%. As for `Cc1nc(C)n(C2CCCN(C(=O)Cc3cn4ccccc4n3)C2)n1` (stereo not given), the figure is 25.4%; as for `CNS(=O)(=O)c1ccc(CN2CCN3CCNC(=O)C3C2)cc1` (stereo not given), 49.9%. Regarding `CCc1nnc(Nc2cc(C)nc(C3CCN(c4cnccn4)C3)n2)s1` (stereo not given), the INHIBITION was found to be 32.3%. With `CCc1nn(C)c(Cl)c1CN1CCC(Cc2nncn2C)CC1`, the INHIBITION is -7.25%.

Turning to `CC(Nc1nc(-c2ccccc2)nc2c1CCNCC2)c1cccnc1` (stereo not given), the INHIBITION is reported as 31.4%. Take `O=C(Nc1nnc(N2CCCCC2)[nH]1)c1cccs1`: the INHIBITION is on record as -20.6%. For the compound `CN(Cc1nnc2n1CCC2)C(=O)c1ccc2c(c1)OCCO2`, the INHIBITION is given as -2.53%.

In the case of `COc1ccc(C)cc1-n1cnnc1C1CCOCC1`, the INHIBITION stood at 13.5%. As for `Cc1cc(C)n(CC2CCN(CC(O)COc3ccccc3)CC2)n1` (stereo not given), the figure is 26.8%. As for `Cc1c2nnn(CC(=O)N(C)C)c(=O)c2nn1C`, the figure is 69.4%; as for `CC(C)n1cc(CN2CCCN(C(=O)c3ccco3)CC2)cn1`, 25.1%.
